{
  "source": "PubChem BioAssay (NCATS)",
  "note": "Inconclusive results are not listed. Where a call stands in place of a potency, no number is given. Calls of active or inactive are those of the source. The call rests on the fitted dose curve; in most records, active means well fitted curve in the direction sought with a large enough effect; inconclusive means small, poorly fitted or top-dose-only effect, or another doubt; inactive means no such curve, though single readings can be large; an effect the other way counts as inactive or inconclusive.",
  "data": [
    {"molecular_target": "Protein phosphatase 1D (Homo sapiens) (UniProt O15297)", "sequence (O15297 whole entry, looked up)": "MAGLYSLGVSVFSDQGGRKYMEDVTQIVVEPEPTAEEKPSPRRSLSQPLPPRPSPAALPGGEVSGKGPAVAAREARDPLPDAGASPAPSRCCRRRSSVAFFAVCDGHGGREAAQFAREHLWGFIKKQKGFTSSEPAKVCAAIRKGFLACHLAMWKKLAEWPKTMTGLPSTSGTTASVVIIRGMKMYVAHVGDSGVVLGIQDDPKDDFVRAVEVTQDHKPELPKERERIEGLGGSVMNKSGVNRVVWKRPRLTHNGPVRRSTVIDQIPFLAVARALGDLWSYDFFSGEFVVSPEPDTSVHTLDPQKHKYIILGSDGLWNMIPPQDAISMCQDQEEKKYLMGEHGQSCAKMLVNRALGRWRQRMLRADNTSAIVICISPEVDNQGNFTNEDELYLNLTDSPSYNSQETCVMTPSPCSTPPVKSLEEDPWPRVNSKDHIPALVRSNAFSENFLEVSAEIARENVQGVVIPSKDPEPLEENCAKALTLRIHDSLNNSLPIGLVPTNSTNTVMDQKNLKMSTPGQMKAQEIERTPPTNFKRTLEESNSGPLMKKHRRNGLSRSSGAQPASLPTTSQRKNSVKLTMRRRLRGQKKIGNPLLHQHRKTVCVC", "experiment": "RapidFire Mass Spectrometry qHTS Assay for Modulators of WT P53-Induced Phosphatase 1 (WIP1) (AID 1347424);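 further: amount of dephosphorylated VEPPL-S-QETFS peptide product formed by WIP1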", "conditions": "WIP1 dephosphorylation of phosphopeptide, RapidFire MS; series mostly up to 63 µM", "summary_of_the_method": "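WIP1 (10 nM final) was preincubated 1 h at room temperature with compounds in Tris-HCl pH 7.5, 30 mM MgCl2, TCEP, EGTA, BSA; 2 uM VEPPL-pS-QETFS phosphopeptide was added for 5 min, quenched with formic acid, and dephosphorylated product quantified by RapidFire MS.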", "values": [
      {"smiles": "CCCN(CCC)CCc1c[nH]c2ccccc12", "Potency": "inactive"},
      {"smiles": "CN(C)CCc1c[nH]c2cccc(O)c12", "Potency": "inactive"},
      {"smiles": "CN1C(=O)CN=C(c2ccccc2)c2cc([N+](=O)[O-])ccc21", "Potency": "inactive"},
      {"smiles": "CCc1cc(OC)c(C[C@H](C)N)cc1OC", "Potency": "inactive"},
      {"smiles": "NCc1cccnc1", "Potency": "inactive"},
      {"smiles": "CCNc1nc(Cl)nc(NCC)n1", "Potency": "inactive"},
      {"smiles": "O=C(O)CCCCCCNC1c2ccccc2CCc2ccccc21", "Potency": "inactive"},
      {"smiles": "COc1ccc2[nH]cc(CCN(C(C)C)C(C)C)c2c1", "Potency": "inactive"},
      {"smiles": "CCC(=O)OC1(c2ccccc2)CCN(C)CC1", "Potency": "inactive"},
      {"smiles": "C[C@]12CC[C@H]3[C@@H](CCC4=CC(=O)CC[C@@]43C)[C@@H]1CC[C@@H]2C(=O)O", "Potency": "inactive"},
      {"smiles": "CN1C(=O)CN=C(c2ccccc2)c2cc(Cl)ccc21", "Potency": "inactive"},
      {"smiles": "COc1ccc(OC)c(CC(C)N)c1", "note": "(stereo not given)", "Potency": "inactive"},
      {"smiles": "C[C@H]1CNCCc2ccc(Cl)cc21", "Potency": "inactive"},
      {"smiles": "COc1cc(CC(C)N)c(OC)cc1Br", "note": "(stereo not given)", "Potency": "inactive"},
      {"smiles": "C[N+](C)(C)CCOC(=O)C(O)(c1ccccc1)c1ccccc1", "Potency": "inactive"},
      {"smiles": "CCc1ccc(C2CCNCC2)cc1", "Potency": "inactive"},
      {"smiles": "COCC(=O)N(c1c(C)cccc1C)C(C)C(=O)OC", "note": "(stereo not given)", "Potency": "inactive"},
      {"smiles": "CC[C@H](O)C(C[C@H](C)N(C)C)(c1ccccc1)c1ccccc1", "Potency": "inactive"},
      {"smiles": "CCCC(C)C1(CC)C(=O)N=C(S)NC1=O", "note": "(stereo not given)", "Potency": "inactive"},
      {"smiles": "CCOC(=O)NC(O)C(Cl)(Cl)Cl", "note": "(stereo not given)", "Potency": "inactive"},
      {"smiles": "CC(=O)OC1(c2ccccc2)CCN(CCc2ccccc2)CC1", "Potency": "inactive"},
      {"smiles": "CCC1(CC)C(=O)NC(=O)NC1=O", "Potency": "inactive"},
      {"smiles": "Oc1c(Br)cc(Br)cc1Br", "Potency": "inactive"},
      {"smiles": "CC(CC(C#N)(c1ccccc1)c1ccccc1)N(C)C", "note": "(stereo not given)", "Potency": "inactive"},
      {"smiles": "CCN(CC)C(C)C(=O)c1ccccc1", "note": "(stereo not given)", "Potency": "inactive"},
      {"smiles": "CCN1CCCC1CNC(=O)C(O)(c1ccccc1)c1ccccc1", "note": "(stereo not given)", "Potency": "inactive"},
      {"smiles": "COc1cc(N)c(Cl)cc1C(=O)NC1CN2CCC1CC2", "note": "(stereo not given)", "Potency": "inactive"},
      {"smiles": "O=C1NCN(c2ccccc2)C12CCN(CCCOc1ccc(F)cc1)CC2", "Potency": "inactive"},
      {"smiles": "C[C@H](CN1CCOCC1)C(C(=O)N1CCCC1)(c1ccccc1)c1ccccc1", "Potency": "inactive"},
      {"smiles": "ClCCCN1CCN(c2cccc(Cl)c2)CC1", "Potency": "inactive"},
      {"smiles": "c1cc2c(c(N3CCNCC3)c1)OCCO2", "Potency": "inactive"},
      {"smiles": "CN1C[C@@H](NS(=O)(=O)N(C)C)C[C@@H]2c3cccc4c3c(cn4C)C[C@H]21", "Potency": "inactive"},
      {"smiles": "CNC(C)Cc1ccc2c(c1)OCO2", "note": "(stereo not given)", "Potency": "inactive"},
      {"smiles": "C[C@H]1C(=O)O[C@@H]2CCN3CC=C(COC(=O)[C@](C)(O)[C@]1(C)O)[C@H]23", "Potency": "inactive"},
      {"smiles": "CCOC(C(=O)OCCN(C)C)(c1ccccc1)c1ccccc1", "Potency": "inactive"},
      {"smiles": "COc1cc(CC(C)N)cc2c1OCO2", "note": "(stereo not given)", "Potency": "inactive"},
      {"smiles": "COP(=S)(OC)Oc1ccc(Sc2ccc(OP(=S)(OC)OC)cc2)cc1", "Potency": "inactive"},
      {"smiles": "CCN(CC)CCOC(=O)C(C)(c1ccccc1)c1ccccc1", "Potency": "inactive"},
      {"smiles": "O=C(CCl)c1ccc(Cl)cc1Cl", "Potency": "inactive"},
      {"smiles": "CCC(OC(C)=O)C(CC(C)NC)(c1ccccc1)c1ccccc1", "note": "(stereo not given)", "Potency": "inactive"}
    ]},
    {"molecular_target": "Protein phosphatase 1D (Homo sapiens) (UniProt O15297)", "experiment": "Rhodamine-PBP qHTS Assay for Modulators of WT P53-Induced Phosphatase 1 (WIP1) (AID 1347425)", "conditions": "recombinant WIP1, Rhodamine-PBP phosphate fluorescence, real-time; series mostly up to 57.5 µM", "summary_of_the_method": "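5 nM WIP1 + 10 uM Rh-PBP, 50 mM Tris pH 7.5, 30 mM MgCl2, 1 mM TCEP, 0.1 mM EGTA, BSA; cpds pinned, 1 hr RT; + 10 uM phosphopeptide; fluorescence 1-min reads x 11 min; delta = f1 - f0.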", "values": [
      {"smiles": "CCCN(CCC)CCc1c[nH]c2ccccc12", "outcome": "inactive"},
      {"smiles": "CN(C)CCc1c[nH]c2cccc(O)c12", "outcome": "inactive"},
      {"smiles": "CN1C(=O)CN=C(c2ccccc2)c2cc([N+](=O)[O-])ccc21", "outcome": "inactive"},
      {"smiles": "CCc1cc(OC)c(C[C@H](C)N)cc1OC", "outcome": "inactive"},
      {"smiles": "NCc1cccnc1", "outcome": "inactive"},
      {"smiles": "CCNc1nc(Cl)nc(NCC)n1", "outcome": "inactive"},
      {"smiles": "O=C(O)CCCCCCNC1c2ccccc2CCc2ccccc21", "outcome": "inactive"},
      {"smiles": "COc1ccc2[nH]cc(CCN(C(C)C)C(C)C)c2c1", "outcome": "inactive"},
      {"smiles": "CCC(=O)OC1(c2ccccc2)CCN(C)CC1", "outcome": "inactive"},
      {"smiles": "C[C@]12CC[C@H]3[C@@H](CCC4=CC(=O)CC[C@@]43C)[C@@H]1CC[C@@H]2C(=O)O", "outcome": "inactive"},
      {"smiles": "CN1C(=O)CN=C(c2ccccc2)c2cc(Cl)ccc21", "outcome": "inactive"},
      {"smiles": "COc1ccc(OC)c(CC(C)N)c1", "note": "(stereo not given)", "outcome": "inactive"},
      {"smiles": "C[C@H]1CNCCc2ccc(Cl)cc21", "outcome": "inactive"},
      {"smiles": "COc1cc(CC(C)N)c(OC)cc1Br", "note": "(stereo not given)", "outcome": "inactive"},
      {"smiles": "C[N+](C)(C)CCOC(=O)C(O)(c1ccccc1)c1ccccc1", "outcome": "inactive"},
      {"smiles": "CCc1ccc(C2CCNCC2)cc1", "outcome": "inactive"},
      {"smiles": "COCC(=O)N(c1c(C)cccc1C)C(C)C(=O)OC", "note": "(stereo not given)", "outcome": "inactive"},
      {"smiles": "CC[C@H](O)C(C[C@H](C)N(C)C)(c1ccccc1)c1ccccc1", "outcome": "inactive"},
      {"smiles": "CCCC(C)C1(CC)C(=O)N=C(S)NC1=O", "note": "(stereo not given)", "outcome": "inactive"},
      {"smiles": "CCOC(=O)NC(O)C(Cl)(Cl)Cl", "note": "(stereo not given)", "outcome": "inactive"},
      {"smiles": "CC(=O)OC1(c2ccccc2)CCN(CCc2ccccc2)CC1", "outcome": "inactive"},
      {"smiles": "CCC1(CC)C(=O)NC(=O)NC1=O", "outcome": "inactive"},
      {"smiles": "Oc1c(Br)cc(Br)cc1Br", "outcome": "inactive"},
      {"smiles": "CC(CC(C#N)(c1ccccc1)c1ccccc1)N(C)C", "note": "(stereo not given)", "outcome": "inactive"},
      {"smiles": "CCN(CC)C(C)C(=O)c1ccccc1", "note": "(stereo not given)", "outcome": "inactive"},
      {"smiles": "CCN1CCCC1CNC(=O)C(O)(c1ccccc1)c1ccccc1", "note": "(stereo not given)", "outcome": "inactive"},
      {"smiles": "COc1cc(N)c(Cl)cc1C(=O)NC1CN2CCC1CC2", "note": "(stereo not given)", "outcome": "inactive"},
      {"smiles": "O=C1NCN(c2ccccc2)C12CCN(CCCOc1ccc(F)cc1)CC2", "outcome": "inactive"},
      {"smiles": "C[C@H](CN1CCOCC1)C(C(=O)N1CCCC1)(c1ccccc1)c1ccccc1", "outcome": "inactive"},
      {"smiles": "ClCCCN1CCN(c2cccc(Cl)c2)CC1", "outcome": "inactive"},
      {"smiles": "c1cc2c(c(N3CCNCC3)c1)OCCO2", "outcome": "inactive"},
      {"smiles": "CN1C[C@@H](NS(=O)(=O)N(C)C)C[C@@H]2c3cccc4c3c(cn4C)C[C@H]21", "outcome": "inactive"},
      {"smiles": "CNC(C)Cc1ccc2c(c1)OCO2", "note": "(stereo not given)", "outcome": "inactive"},
      {"smiles": "C[C@H]1C(=O)O[C@@H]2CCN3CC=C(COC(=O)[C@](C)(O)[C@]1(C)O)[C@H]23", "outcome": "inactive"},
      {"smiles": "CCOC(C(=O)OCCN(C)C)(c1ccccc1)c1ccccc1", "outcome": "inactive"},
      {"smiles": "COc1cc(CC(C)N)cc2c1OCO2", "note": "(stereo not given)", "outcome": "inactive"},
      {"smiles": "COP(=S)(OC)Oc1ccc(Sc2ccc(OP(=S)(OC)OC)cc2)cc1", "outcome": "inactive"},
      {"smiles": "CCN(CC)CCOC(=O)C(C)(c1ccccc1)c1ccccc1", "outcome": "inactive"},
      {"smiles": "O=C(CCl)c1ccc(Cl)cc1Cl", "outcome": "inactive"},
      {"smiles": "CCC(OC(C)=O)C(CC(C)NC)(c1ccccc1)c1ccccc1", "note": "(stereo not given)", "outcome": "inactive"}
    ]}
  ]
}
